Data on 23 molecules can be found in PubChem BioAssay (EPA / NIEHS).

Assay [1] deals with Nuclear respiratory factor 1 (Homo sapiens) (UniProt Q16656). Kind of assay: ATG_NRF1_CIS: Attagene CIS-FACTORIAL HepG2 Assay for human Nuclear Respiratory Factor 1 (NRF1) Orphan Gene (AID 2282987). The note with it: HepG2 NRF1 cis-element reporter, Attagene multiplex; actives raise or lower the signal. In short, it runs like this: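 HepG2 cells transiently transfected with multiple reporter transcription units under cis-regulatory promoter control, so endogenous transcription-factor activity is read. After 24 h compound exposure, reporter mRNA quantified by RT-PCR, fluorescent labelling, HpaI digestion and capillary electrophoresis; bidirectional fitting versus DMSO.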
Chain of Nuclear respiratory factor 1 (Homo sapiens) (Q16656 whole entry, looked up): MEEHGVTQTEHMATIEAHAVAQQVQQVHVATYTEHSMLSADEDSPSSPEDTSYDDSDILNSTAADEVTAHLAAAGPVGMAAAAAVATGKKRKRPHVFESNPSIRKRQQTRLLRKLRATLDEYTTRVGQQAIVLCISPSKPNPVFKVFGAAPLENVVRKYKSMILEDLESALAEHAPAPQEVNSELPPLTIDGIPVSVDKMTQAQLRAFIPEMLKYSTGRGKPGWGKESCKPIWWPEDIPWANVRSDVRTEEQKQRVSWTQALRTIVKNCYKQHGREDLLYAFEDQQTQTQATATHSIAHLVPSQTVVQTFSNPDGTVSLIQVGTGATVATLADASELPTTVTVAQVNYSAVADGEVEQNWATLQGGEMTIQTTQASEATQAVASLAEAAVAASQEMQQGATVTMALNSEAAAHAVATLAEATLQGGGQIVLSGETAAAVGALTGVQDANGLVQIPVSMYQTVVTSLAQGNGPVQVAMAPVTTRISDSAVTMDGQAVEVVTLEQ

Assay [2] is described as follows: ATG_NFI_CIS: Attagene CIS-FACTORIAL HepG2 Assay for human Nuclear Factor I (NFI) (AID 2282989). The note with it: HepG2 cis-regulatory reporter, NFI response element transcription; actives raise or lower the signal. In short, it runs like this: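 Reporter transcripts were measured by RT-PCR with fluorescent primer extension and capillary electrophoresis 24 h post-treatment. HepG2 cells carried transiently transfected cis-regulated reporter constructs reporting endogenous factor activity; gain or loss fitted against DMSO baseline.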

Assay [3] has as its target Myc proto-oncogene protein (Homo sapiens) (UniProt P01106). Kind of assay: ATG_Myc_CIS: Attagene CIS-FACTORIAL HepG2 Assay for human Myelocytomatosis (Myc) Proto-Oncogene Transcription Factor (AID 2282990). The note with it: HepG2, Attagene cis-reporter transcription factor activity; actives raise or lower the signal. In short, it runs like this: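 Fluorescence intensity of reporter-specific cDNA fragments, separated by capillary electrophoresis, gives the signal. Transfected HepG2 cells carrying cis-promoter reporter constructs are incubated with compound for 24 h; DMSO serves as baseline.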

Assay [4] can be described thus: ATG_NRF2_ARE_CIS: Attagene CIS-FACTORIAL HepG2 Assay for human Nuclear Factor Erythroid 2 Related Factor 2 (NFR2) response to Antioxidant Response Elements (ARE) (AID 2282992).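 As to AC50: reporter mRNA level measured by RT-PCR and capillary electrophoresis fluorescence.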 The note with it: HepG2 Attagene ARE/NRF2 reporter, transcription factor activity; actives raise or lower the signal. In short, it runs like this: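 HepG2 cells transiently transfected with multiplexed cis-element reporter constructs, 24 h after chemical dosing; reporter mRNA quantified by RT-PCR, fluorescent primer extension, HpaI digestion and capillary electrophoresis. Bidirectional fit relative to DMSO.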

A short description of assay [5]: ATG_Oct_MLP_CIS: Attagene CIS-FACTORIAL HepG2 Assay for human Octamer-Binding Transcription Factor (Oct) (AID 2282993). The note with it: HepG2 Attagene cis-factorial Oct reporter, mRNA; actives raise or lower the signal. In short, it runs like this:
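Readout is reporter transcript level from RT-PCR with fluorescent primer extension and capillary electrophoresis, fitted in both directions against DMSO. Transfected HepG2 reporter units report endogenous factor activity after 24 h dosing.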

A short description of assay [6]: BSK_3C_TissueFactor: BioMAP Diversity Plus: 3C Assay for Tissue Factor Biomarker Activity (AID 2282997). The note with it: BioMAP 3C HUVEC, tissue factor biomarker readout; actives raise or lower the signal. The method in brief: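 Primary human umbilical vein endothelial cells in the 3C system were exposed to test chemical for 24 h, then Tissue Factor measured by ELISA. Activity was fitted bidirectionally against DMSO as negative control and baseline.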

Assay [7] can be described thus: BSK_3C_uPAR: BioMAP Diversity Plus: 3C Assay for Urokinase-type plasminogen activator receptor (uPAR) Biomarker Activity (AID 2282998). The note with it: BioMAP 3C HUVEC, uPAR biomarker ELISA; actives raise or lower the signal. In short, it runs like this: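 Cell-surface uPAR on HUVEC (3C system) read by ELISA at 24 h post-treatment, with DMSO as baseline and fitting in both directions. Parallel cultures stained with SRB to flag overt cytotoxicity.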
Background: In an ELISA, binding on a coated surface is turned into a signal by an enzyme label.

Assay [8] can be described thus: ATG_NF_kB_CIS: Attagene CIS-FACTORIAL HepG2 Assay for human Nuclear Factor Kappa B (NF-kB) (AID 2282991). The note with it: HepG2 Attagene cis-factorial NF-kB reporter mRNA; actives raise or lower the signal. In short, it runs like this: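 HepG2 cells transiently transfected with multiplexed cis-element reporter units measuring endogenous transcription factor activity; reporter mRNA read 24 h after dosing by RT-PCR, fluorescent labelling, HpaI digestion and capillary electrophoresis. Bidirectional fit against DMSO baseline.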

In assay [9] the target is Cellular tumor antigen p53 (Homo sapiens) (UniProt P04637). Kind of assay: ATG_p53_CIS: Attagene CIS-FACTORIAL HepG2 Assay for human p53 Transcription Factor (AID 2282994). The note with it: HepG2 p53 cis-element reporter, Attagene mRNA; actives raise or lower the signal. The method in brief:
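HepG2 cells transiently transfected with cis-regulated multiple reporter transcription units, dosed 24 h. Reporter mRNA measured by RT-PCR, 6-FAM primer extension, HpaI digestion and capillary electrophoresis; bidirectional fit relative to DMSO.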

More than one record can exist for a structure, and the calls need not agree. Calls of active or inactive are those of the source. The calls were made as follows: active = hit-call score of the fitted dose curve at least 0.9, where 1 is the maximum; inactive = score below 0.9.

Chain of Myc proto-oncogene protein (Homo sapiens) (P01106 whole entry, looked up, the tested form may be a part): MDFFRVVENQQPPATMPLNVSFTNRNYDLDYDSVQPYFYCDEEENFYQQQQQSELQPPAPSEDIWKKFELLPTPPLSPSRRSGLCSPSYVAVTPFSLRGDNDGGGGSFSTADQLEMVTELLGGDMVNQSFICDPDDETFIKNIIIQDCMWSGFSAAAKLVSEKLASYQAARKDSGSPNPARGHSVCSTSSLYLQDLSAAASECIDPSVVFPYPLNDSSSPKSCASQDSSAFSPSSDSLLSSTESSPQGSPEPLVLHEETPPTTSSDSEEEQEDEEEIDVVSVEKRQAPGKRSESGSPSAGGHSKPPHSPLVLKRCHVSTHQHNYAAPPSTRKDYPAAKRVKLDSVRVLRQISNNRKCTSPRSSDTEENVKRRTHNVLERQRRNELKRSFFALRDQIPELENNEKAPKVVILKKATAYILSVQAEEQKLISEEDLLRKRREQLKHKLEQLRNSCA
Chain of Cellular tumor antigen p53 (Homo sapiens) (P04637 whole entry, looked up): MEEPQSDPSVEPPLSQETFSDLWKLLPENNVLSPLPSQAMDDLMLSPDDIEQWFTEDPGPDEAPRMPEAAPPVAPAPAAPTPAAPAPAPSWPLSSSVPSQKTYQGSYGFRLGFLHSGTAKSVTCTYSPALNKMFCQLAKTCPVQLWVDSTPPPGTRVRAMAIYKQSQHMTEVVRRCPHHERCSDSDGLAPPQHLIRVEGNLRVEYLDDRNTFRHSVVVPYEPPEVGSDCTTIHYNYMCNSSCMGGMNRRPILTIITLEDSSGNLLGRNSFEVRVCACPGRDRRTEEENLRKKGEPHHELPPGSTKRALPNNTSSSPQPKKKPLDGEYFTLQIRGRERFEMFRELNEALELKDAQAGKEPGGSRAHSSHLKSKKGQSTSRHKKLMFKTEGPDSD

Turning to `S=C([S-])NCCNC(=S)[S-].[Mn+2]`, the call in assay [1], in [2], in [3], in [4], in assay [5] and in assay [6] was inactive. Also, the result in assay [7] was inactive.
Broadly, the AC50 is the concentration at which the activity in the assay is half-maximal. As for `CCCCOCCOCCOCc1cc2c(cc1CCC)OCO2`, the call in assay [1], in assay [2], in assay [3], in assay [8], in assay [5] and in assay [6] was inactive. Moreover, the outcome in assay [7] was inactive. The AC50 in assay [4] was 7.81 µM (active).
Consider `COC(=O)c1ccc(I)cc1S(=O)(=O)NC(=O)Nc1nc(C)nc(OC)n1`, for which the call in [1], in assay [2], in assay [3], in [4], in assay [5] and in assay [9] was inactive. In addition, the outcome in assay [6] and in assay [7] was inactive.
For the molecule `CCOC(=O)c1ccc(O)cc1`, the result in assay [1], in [2], in assay [3], in [4], in [5] and in assay [9] was inactive. For the same molecule, the outcome in [6] and in assay [7] was inactive. Further, the AC50 in assay [5] was 100 µM (active).
With `CCCCC(CC)COC(=O)c1ccccc1C(=O)O` (centres undefined), the molecule was classed as inactive in assay [1], in [2], in assay [3], in assay [5], in assay [9] and in assay [6]. In addition, the outcome in [7] was inactive. Further, the half-maximal activity concentration (AC50) in [4] was 21.9 µM (active).
In the case of `CCCOC(=O)c1ccc(C(=O)OCCC)nc1`, the result in [1], in assay [2], in assay [3], in assay [8], in [4] and in assay [5] was inactive. In addition, the molecule was classed as inactive in assay [9], in assay [6] and in assay [7].
On to `CCCCCOC(=O)COc1cc(N2C(=O)C3=C(CCCC3)C2=O)c(F)cc1Cl`, for which the result in assay [1], in [2], in assay [3], in assay [5], in assay [6] and in [7] was inactive. The AC50 in assay [4] is 20.7 µM (active).
In the case of `S=C(S)NCCNC(=S)S.[Mn+2].[S-]C([S-])=NCCN=C([S-])[S-].[Zn+2]`, the molecule was classed as inactive in assay [1], in assay [2], in assay [3], in assay [4], in assay [5] and in assay [6]. In assay [7], the outcome was inactive. Moreover, the AC50 in assay [6] is 6.82 µM (active) [middle of 6 runs].
Take `COc1c(Cl)ccc(Cl)c1C(=O)O`: the molecule was classed as inactive in assay [1], in assay [2], in assay [3], in [4], in assay [5] and in [6]. Further, the result in assay [7] was inactive.
Turning to `CCN(Cc1c(F)cccc1Cl)c1c([N+](=O)[O-])cc(C(F)(F)F)cc1[N+](=O)[O-]`, the molecule was classed as inactive in assay [1], in assay [2], in assay [3], in assay [8], in [5] and in [9]. The result in [6] was inactive. Besides, the results for the AC50 in [4] and in assay [7] were 4.28 µM (active) and 12 µM (active), respectively.
As for `Oc1ccc(C(c2ccc(O)cc2)C(Cl)(Cl)Cl)cc1`, the molecule was called inactive in [1], in [2], in [3], in [4], in assay [5] and in assay [9]. Also, the results for the AC50 in assay [6] and in assay [7] were 36.4 µM (active) and 31.5 µM (active), respectively.
Turning to `COC(=O)CSc1cc(N=c2sc(=O)n3n2CCCC3)c(F)cc1Cl`, the outcome in assay [1], in [2], in assay [3], in assay [5], in assay [9] and in assay [6] was inactive. Further, the result in assay [7] was inactive. Also, the AC50 in assay [4] was 27.2 µM (active).
Turning to `N[C@@H](Cc1cc(I)c(Oc2ccc(O)c(I)c2)c(I)c1)C(=O)O`, the result in [1], in assay [2], in assay [3], in [5], in [9] and in assay [6] was inactive. Moreover, the outcome in [7] was inactive. For the same molecule, the AC50 in [9] was 25.2 µM (active).
Regarding `COCCO`, the call in assay [1], in assay [2], in [3], in assay [4], in assay [5] and in [9] was inactive. Besides, the outcome in [6] and in assay [7] was inactive.
On to `CCOC(=O)COc1cc(-n2ncc(C(F)(F)F)c(C)c2=O)c(F)cc1Cl`, for which the outcome in assay [1], in [2], in assay [3], in [4], in [5] and in assay [9] was inactive. Further, the outcome in assay [6] and in assay [7] was inactive.
With `CSC(=O)c1cccc2nnsc12`, the result in assay [1], in assay [2], in assay [3], in assay [4], in [5] and in assay [9] was inactive. Moreover, the outcome in assay [6] and in assay [7] was inactive.
For `CCC(O)=C1C(=O)CC(C(=O)O)CC1=O` (centres undefined), the molecule was classed as inactive in [1], in assay [2], in assay [3], in assay [8], in assay [5] and in [9]. Also, the result in [6] and in assay [7] was inactive. In addition, the AC50 in [4] was 35.6 µM (active).
In the case of `C#CCOC(=O)[C@@H](C)Oc1ccc(Oc2ncc(Cl)cc2F)cc1`, the result in assay [1], in assay [2], in assay [3], in assay [4], in assay [5] and in assay [9] was inactive. In addition, the outcome in [6] and in assay [7] was inactive.
`CCCOC(=O)NCCCN(C)C`: the call in assay [1], in [2], in assay [3], in assay [4], in assay [5] and in [9] was inactive. Also, the outcome in assay [6] and in [7] was inactive.
In the case of `Cc1nn(C)c(Oc2ccccc2)c1C=NOCc1ccc(C(=O)OC(C)(C)C)cc1`, the outcome in assay [1], in [3], in [9] and in [6] was inactive. Further, the AC50 is 0.0424 µM (active) in [2], 0.0249 µM (active) in assay [4], 0.0401 µM (active) in assay [5] and 7.77 µM (active) in assay [7].
On to `C=CCOC(Cn1ccnc1)c1ccc(Cl)cc1Cl` (centres undefined), for which the result in [1], in [2], in assay [9], in [6] and in [7] was inactive. For the same molecule, the AC50 in assay [3] was 75.3 µM (active); in assay [4] it was 5.64 µM (active); in assay [5], 3.55 µM (active).
In the case of `CC1(C)C(C=C(Cl)Cl)C1C(=O)OCc1cccc(Oc2ccccc2)c1` (centres undefined), the call in assay [1], in assay [2], in assay [3], in assay [5], in assay [9] and in [6] was inactive. For the same molecule, the outcome in assay [7] was inactive. For the same molecule, the AC50 in assay [4] is 6.5 µM (active).
In the case of `CCOC(=O)C(C)Oc1ccc(Oc2cnc3cc(Cl)ccc3n2)cc1` (centres undefined), the outcome in assay [1], in assay [2], in [3], in [4], in [5] and in assay [6] was inactive. The outcome in assay [7] was inactive.
